# PostGolgi ctrl – growth of the yeast control strain, post-Golgi counter-screen; efflux-deficient yeast background strain, growth absorbance A615, 16 h; inhibition, % at 10 µM; AID 738; hit rate 5% among 98,000
# CYP2C9 inhib – blocks human cytochrome P450 2C9; P11712; CYP2C9 Supersomes, luciferin-H conversion, luminescence; inhibition, % at 5 µM; hit rate 20% among 96,000;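 active = blocking of liver enzyme CYP2C9 beyond about 50% at 5 µM, limit read from the data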
# Target sequence (P11712 whole entry, looked up): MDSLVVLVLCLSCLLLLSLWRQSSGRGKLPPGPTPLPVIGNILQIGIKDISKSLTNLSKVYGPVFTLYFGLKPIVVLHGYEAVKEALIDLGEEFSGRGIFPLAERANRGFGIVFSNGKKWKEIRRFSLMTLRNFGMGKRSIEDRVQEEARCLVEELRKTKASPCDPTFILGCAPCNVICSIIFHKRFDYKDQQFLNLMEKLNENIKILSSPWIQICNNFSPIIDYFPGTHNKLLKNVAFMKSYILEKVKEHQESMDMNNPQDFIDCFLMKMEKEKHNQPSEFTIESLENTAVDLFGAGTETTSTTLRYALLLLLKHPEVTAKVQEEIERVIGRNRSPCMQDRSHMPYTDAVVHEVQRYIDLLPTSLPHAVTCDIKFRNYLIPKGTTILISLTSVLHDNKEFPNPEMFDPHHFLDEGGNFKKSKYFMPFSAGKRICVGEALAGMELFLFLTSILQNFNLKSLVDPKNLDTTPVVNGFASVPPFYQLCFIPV
# CYP2C9 act – activators of human CYP2C9; P11712; recombinant CYP2C9, luciferin-H conversion, luminescence; active compounds read high; factor 1 = untreated enzyme, 0 = blocked; activation factor at 5 µM; hit rate 1.4% among 96,000; AID 1024;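 active = activation factor of 2 or more for CYP2C9 at a 5 µM dose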;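 note: 0 = sulfaphenazole-blocked wells and 1 = vehicle-only wells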
# PostGolgi yeast – growth inhibition of a yeast mutant, post-Golgi transport screen. post-Golgi transport phenotypic cell assay. inhibition, % at 10 µM. hit rate 0.9% among 98,000;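 note: yeast cells grown in 1536-well plates; yeast grown about 18 h at 30C before absorbance read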
# CYP2C19 inh – inhibitors of human CYP2C19; P33261; CYP2C19 Supersomes, luciferin-H EGE luminescence, 30 min; inhibition, % at 5 µM; hit rate 21% among 96,000; AID 778;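 active = CYP2C19 inhibition above a set limit at 5 µM in the primary screen, cut at about 50% in these data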;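 note: plate controls were negative control wells for no effect and 2.5 mM tranylcypromine positive control for full effect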
# CYP2C19 act – activators of human cytochrome P450 2C19. 96,000 tested, under 10 active. activation factor at 5 µM. AID 1025. recombinant CYP2C19, luciferin-H EGE luminescence; active compounds read high; 0 = fully inhibited enzyme, 1 = untreated enzyme;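 active = activation factor of at least 2 at 5 µM in the primary screen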;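 note: 0 = wells with 2.5 mM tranylcypromine and 1 = vehicle-only wells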
# An asterisk follows results filed as active; · = not tested or not shown. Sampled rows, rich in hits. Any-hit rate of the full collection: about 32%. Cut-off read from the data, not from the text of the source, unless noted: active = inhibition above about 30%; inactive = the rest.
SMILES,PostGolgi ctrl,CYP2C9 inhib,CYP2C9 act,PostGolgi yeast,CYP2C19 inh,CYP2C19 act
Cc1cccc(NC(=O)CCN2C(=O)c3ccccc3C2=O)n1,6,-26,1.3,5,45,0.5
CCOC(=O)c1c(-c2ccccc2)oc2ccc(O)c(CN3CCOCC3)c12,11,48,0.5,2,56*,0.4
CCCC1=C(C(=O)OCC)C(c2c(C)nn(-c3ccccc3)c2Cl)C(C#N)=C(N)O1 (stereo not drawn),23,55*,0.5,-4,50*,0.5
O=C(Cn1ncc2c1-c1ccccc1OC2)Nc1cccc(Cl)c1,26,35,0.6,-5,56*,0.4
Cc1nc(N2N=C3/C(=C/c4ccc(F)cc4)CCCC3C2c2ccc(F)cc2)sc1C(=O)N(C)C (stereo not drawn),15,30,0.7,-2,34,0.7
COc1cccc(C(=O)NCc2n[nH]c(=S)n2-c2cccc(C)c2)c1,8,8,0.9,4,46,0.5
CCCSc1nnc(-c2c[nH]c3ccccc23)n1CC,17,14,0.9,-2,89*,0.1
CC1CN(c2oc(COc3ccc(Cl)cc3Cl)nc2C#N)CC(C)O1 (stereo not drawn),27,·,·,-3,·,·
COc1ccccc1-c1nnc(NC(=O)OCC(C)C)s1,3,-144,2.4*,1,19,0.8
CCCC(=O)Nc1c(C(=O)OCC)[nH]c2ccccc12,-1,5,0.9,-1,12,0.9
COc1cccc(C2C=C(c3ccc(Br)s3)Nc3ncnn32)c1OC (stereo not drawn),21,83*,0.2,-6,98*,0
COc1ccccc1OCC(O)Cn1nc(C)cc1C (stereo not drawn),-1,·,·,5,·,·
O=C(CN(CC1CCCO1)S(=O)(=O)c1ccc(S(=O)(=O)NCC2CCCO2)cc1)Nc1ccccc1 (stereo not drawn),6,90*,0.1,3,39,0.6
C=CCN1C(c2ccc(OCC)cc2)=CS/C1=C(\C#N)c1nnc2n1CCCCC2,6,-17,1.2,-2,4,1
COc1ccccc1OCCOc1ccccc1/C=N/n1cnnc1,-2,19,0.8,4,75*,0.3
Cc1ccc(S(=O)(=O)n2nc(-c3cccnc3)nc2N)cc1,·,5,1,·,7,0.9
O=c1cc(CN2CCOCC2)c2c(ccc3ccccc32)o1,0,10,0.9,-3,14,0.9
CCCCc1nc2ccccc2c(=O)n1NC(=O)c1c(O)c2c(n(CC(C)C)c1=O)CCCC2,9,60*,0.4,-4,15,0.8
CC1Oc2ccccc2N(CC(=O)N(Cc2ccccc2)Cc2ccccn2)C1=O (stereo not drawn),5,65*,0.3,-10,61*,0.4
CCOC(=O)c1sc(=S)n(-c2cccc(C(F)(F)F)c2)c1SC,6,61*,0.4,26,1,1
COC(=O)C1=C(N)Oc2cc(C)n(Cc3ccccc3)c(=O)c2C1c1ccccc1 (stereo not drawn),24,75*,0.3,-2,45,0.6
C=CCNC(=O)c1cc(=O)c2ccccc2o1,-12,16,0.8,1,9,0.9
Clc1ccc(C(c2nnnn2CCc2ccccc2)N2CCSCC2)cc1 (stereo not drawn),21,79*,0.2,-4,80*,0.2
CCC(C)(C)n1nnnc1C(c1ccncc1)N1CCN(c2cccc(OC)c2)CC1 (stereo not drawn),12,92*,0.1,13,84*,0.2
CC(=O)N1CCc2cc(S(=O)(=O)NC(Cc3ccccc3)C(=O)Nc3cc(C)ccn3)ccc21 (stereo not drawn),-2,30,0.7,22,10,0.9
SMILES,PostGolgi ctrl,CYP2C9 inhib,CYP2C9 act,PostGolgi yeast,CYP2C19 inh,CYP2C19 act
CC1(C)CC(=O)C2=C(C1)N(c1ccccc1)C(N)=C(C#N)C2c1cccnc1 (stereo not drawn),5,50*,0.5,-3,24,0.8
C=CCc1ccc(OCCOCCNCCCC)c(OC)c1,7,-8,1.1,1,38,0.6
Cc1nn(Cc2ccc(Cl)cc2)c(C)c1NC(=O)C1CC=CCC1C(=O)O (stereo not drawn),-13,-12,1.1,4,39,0.6
c1ccc(OCCCc2nc(-c3ccncc3)no2)cc1,17,90*,0.1,-5,98*,0
Cc1ccc2nsnc2c1S(=O)(=O)NCCc1c(C)[nH]c2ccc(F)cc12,-2,33,0.7,6,78*,0.2
CCOC(Cn1c(-c2ccc(OC)cc2)nc2ccccc21)OCC,13,86*,0.1,-8,50,0.5
CCOC(=O)CN1C(=O)CSc2ccccc21,28,-5,1.1,1,9,0.9
COc1ccc(NC(=O)c2oc3ccccc3c2NC(=O)c2ccco2)c(OC)c1,8,36,0.6,1,10,0.9
Cc1ccccc1-n1nc2c(c1NC(=O)c1ccc(Br)o1)CSC2,5,57*,0.4,-3,15,0.8
COc1ccc(Cl)cc1NS(=O)(=O)c1ccc(S(=O)(=O)N2CCCC2)cc1,17,32,0.7,-8,35,0.7
COCCNC(=O)C(C)N(c1ccc(Oc2ccccc2)cc1)S(C)(=O)=O (stereo not drawn),3,1,1,3,53*,0.5
O=C(COC(=O)C1c2ccccc2Oc2ccccc21)NC1CCS(=O)(=O)C1 (stereo not drawn),-1,-26,1.3,-9,32,0.7
CCOc1cc2c3c(c1)C1(Nc4ccccc4S1)C(=O)N3C(C)(C)CC2C (stereo not drawn),37*,100*,0,-5,88*,0.1
O=[N+]([O-])c1ccc(N2CCN(c3ccc(Cl)nn3)CC2)c(Cl)c1,-12,36,0.6,3,-8,1.1
COC(=O)c1[nH]c2ccccc2c1NC(=O)CN1CCN(c2cccc(OC)c2)C(C)C1 (stereo not drawn),15,35,0.6,-4,18,0.8
Clc1ccc(Nc2nc(-c3cccnc3)cs2)cc1,24,6,0.9,3,83*,0.2
O=C1CC(c2ccc(F)c(Br)c2)C2=C(CCCC2=O)N1 (stereo not drawn),28,29,0.7,-7,69*,0.3
C(=N\N1CCN(Cc2cccc3ccccc23)CC1)/c1ccco1,1,-26,1.3,4,50*,0.5
Cn1c(=O)[nH]c(=O)c2c1nc(NCc1ccccc1)n2CCCc1ccccc1,6,38,0.6,10,32,0.7
CNc1nnc(-c2cc3cc(Cl)ccc3oc2=O)s1,14,1,1,-4,7,0.9
CSc1snc(SCC(N)=O)c1C#N,3,3,1,8,-1,1
CC(N=c1ccccn1C(=O)Nc1cccc(C(F)(F)F)c1)c1ccco1 (stereo not drawn),9,26,0.7,6,32,0.7
CCOc1cc(CNCCc2ccc(S(N)(=O)=O)cc2)ccc1OCc1ccc(Cl)cc1,12,35,0.6,13,54*,0.5
CC(=O)Nc1ccc(S(=O)(=O)Nc2nc3c(s2)CCCC3)cc1,25,43,0.6,-6,91*,0.1
O=C(CSc1ncn[nH]1)OCN1C(=O)c2ccccc2C1=O,7,-19,1.2,-6,-10,1.1
CCN(CC)S(=O)(=O)c1ccc(N2CCOCC2)c(NC(=O)C(=O)c2c(-c3ccccc3)cc3ccccn23)c1,98*,86*,0.1,72*,29,0.7
N#CCCNCC1(c2ccccc2)CCCC1,18,0,1,2,16,0.8
O=C(CSc1cn(CCNC(=O)c2ccc3ccccc3c2)c2ccccc12)NCc1ccco1,7,9,0.9,-9,26,0.7
COc1cccc(N2CCN(Cc3nc(N)nc(N4CCCc5ccccc54)n3)CC2)c1,6,16,0.8,19,20,0.8

# Source: PubChem (several laboratories)
